Results with a measured potency or affinity are listed apart. A number with no mark means an inactive call.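 How the source made its calls: active means every repeat run showing a signal drop whose fitted half-maximal concentration is at most twice the top tested concentration; inconclusive means repeat runs disagree, or flat partial drop, or poor fit; inactive means the rest.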
Experiment: general mammalian cell viability loss – activator set, cherry-pick, cytotoxicity control for miR-122 modulator project, dose response (AID 720690);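 further: 0% = neutral control wells and -100% = MG132 cytotoxic control wells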
Conditions: HEK293T viability, CellTiter-Glo luminescence, 48 h; series mostly up to 26 µM; activity change, negative = cytotoxicity: at the top concentration

First: O=C(NC[C@@H]1[C@@H](c2ccccc2)[C@H](CO)N1C(=O)C1CCC1)NC1CCCC1
Second: COCCN(C[C@@H]1[C@H](c2ccccc2)[C@@H](CO)N1C(=O)C1CCC1)C(C)=O
The “activity change, negative = cytotoxicity” value of the first is higher: -1.54% [at 23.5 µM] for the first, -9.91% [at 23.5 µM] for the second.

Going from `CCNC(=O)C[C@H]1CC[C@H]2[C@H](COc3ccc(NC(=O)Nc4cccc(OC)c4)cc3C(=O)N2C)O1` to `CN1C(=O)c2cc(NC(=O)Nc3cccc(Cl)c3)ccc2OC[C@H]2O[C@@H](CC(=O)NCCc3ccncc3)CC[C@H]21`, the “activity change, negative = cytotoxicity” value rises from -2.63% [at 23.5 µM] to 2.37% [at 23.5 µM].

In the case of `CCN(C[C@@H]1N[C@@H](CO)[C@@H]1c1ccc(C2=CCCC2)cc1)C(=O)c1cccnc1`, the “activity change, negative = cytotoxicity” value is reported as 8.54% [at 23.5 µM].

First: COc1ccc(C(O)(CC(C)C)C(CN2CCOCC2)c2ccccc2)cc1 (configuration not stated)
Second: CC(C)c1ccc(CNC(=O)CSCC(=O)Nc2ccc3ccccc3c2)cc1
The “activity change, negative = cytotoxicity” value of the first is higher: -7.43% for the first, -9.7% for the second.

First: C/C=C/c1ccc2c(c1)O[C@H](CN(C)C(=O)NCCC)[C@H](C)CN([C@@H](C)CO)S2(=O)=O
Second: Cc1noc(C)c1NC(=O)N(C)C[C@@H]1Oc2cc(C#CCC3CCCC3)ccc2S(=O)(=O)N([C@@H](C)CO)C[C@@H]1C
The “activity change, negative = cytotoxicity” value of the first is higher: 1.6% for the first, -48.3% for the second.

First: COc1cc(NC(=O)c2c(F)c(F)c(F)c(F)c2F)c(OC)cc1Cl
Second: COc1cccc(OCc2cc(/C=N/Nc3ccc(C(=O)O)cc3)ccc2OC)c1
The “activity change, negative = cytotoxicity” value of the first is higher: 4.98% for the first, -1.78% for the second.

Compared with `Cc1ccc(C2CC(C(F)(F)F)n3nc(C(=O)NCc4ccco4)cc3N2)cc1` (configuration not stated), `CN(C[C@H]1N[C@@H](CO)[C@H]1c1ccc(-c2cccc(F)c2)cc1)C(=O)C1CCC1` is lower in “activity change, negative = cytotoxicity” value: 5.97% for the first, 0.717% for the second.

Going from `Cc1cc(C(=O)Nc2ccc3c(c2)C(=O)N(C)[C@H]2CC[C@H](CC(=O)N[C@@H](C)c4ccccc4)O[C@H]2CO3)no1` to `CCNC(=O)C[C@@H]1CC[C@H]2[C@H](COc3ccc(NC(=O)c4ccccc4)cc3C(=O)N2C)O1`, the “activity change, negative = cytotoxicity” value rises from -13% to 5.53%.

Compared with `Cc1cc(C(C)(C)C)cc(S(=O)(=O)NCCc2ccncc2)c1C`, `C[C@@H]1CN([C@H](C)CO)S(=O)(=O)c2ccc(C3=CCCC3)cc2O[C@@H]1CN(C)C(=O)Cc1ccncc1` is lower in “activity change, negative = cytotoxicity” value: 3.39% for the first, -10.5% for the second.

Compared with `C/C=C/c1ccc([C@@H]2[C@@H](CO)N(C(=O)Cc3cccnc3)[C@H]2CNC(C)=O)cc1`, `C/C=C/c1ccc([C@@H]2[C@@H](CO)N[C@@H]2CN(CC)C(=O)CN2CCOCC2)cc1` is higher in “activity change, negative = cytotoxicity” value: -15% for the first, 8.67% for the second.

Going from `CN(C)CCCN(C(=O)CCc1ccccc1)c1nc2ccc(Br)cc2s1` to `O=C(Nc1ccccc1)N1C[C@@H]2[C@H](c3ccccc31)[C@H](CO)N2Cc1cocn1`, the “activity change, negative = cytotoxicity” value falls from -3.38% to -12.2%.

Compared with `CN1C(=O)c2cc(NC(=O)c3cccs3)ccc2OC[C@H]2O[C@H](CC(=O)NCCN3CCCCC3)CC[C@H]21`, `CC(C)C(=O)Nc1ccc2c(c1)C(=O)N(C)[C@H]1CC[C@@H](CC(=O)NCCCN(C)C)O[C@H]1CO2` is higher in “activity change, negative = cytotoxicity” value: -5.42% for the first, 5.88% for the second.

First: Cc1nnsc1Sc1cccc(C(F)(F)F)c1
Second: C[C@@H]1CN([C@@H](C)CO)S(=O)(=O)c2ccc(C3=CCCC3)cc2O[C@@H]1CN(C)C(=O)c1ccc(F)cc1
The “activity change, negative = cytotoxicity” value of the first is higher: 2.48% for the first, -11.3% for the second.

In the case of `CNC(=O)C[C@H]1CC[C@@H]2[C@H](COc3ccc(NS(=O)(=O)c4ccc(F)cc4)cc3C(=O)N2C)O1`, the “activity change, negative = cytotoxicity” value is reported as 3.09%.

In the case of `Cc1cc2[nH]c3c4ccccc4nc(C)c3c2cc1C`, the “activity change, negative = cytotoxicity” value is reported as -37.8% [at 12 µM].

— PubChem BioAssay AID720690 (Broad Institute, 2013)
